HSV augment: increases HSV replication in cells | HSV replication augmentation in cells, fold increase | maximum fold increase | 220,000 compounds, 0.005% hits | AID 1956; in the data active = maximum fold increase above about 1.5; tested in PC3 cells
V-ATPase pH: yeast V-ATPase proton transport regulation by pHLuorin | S. cerevisiae, pHLuorin cytosolic pH fluorescence | response, % at 10 µM | 350,000 compounds, 0.37% hits; in the data active = response mostly above about 7.3%, no sharp cut-off; inactive = mostly below about 5.4%; also: actives read high
H9c2 protect: myocardial damage modulation in H9c2 cells; protection from H2O2 cell death, % at 20 µM; 360,000 compounds, 0.63% hits; H9c2 cardiomyocytes, H2O2 injury protection, ATPLite, 2 h; AID 588492;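 active = compounds giving at least 50% protection of heart cells from peroxide-induced death in the single-dose screen, raw or plate-pattern-corrected value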
beta cell repl: inducers of beta-cell replication in MIN6 cells; proliferation, % at 10 µM; MIN6 cells proliferation, ATPlite luminescence, 48 h; cells starved in 0.2% serum; 100% = growth in 10% serum; 330,000 compounds, 0.29% hits; AID 2380;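 active = compounds whose signal lies at least 3.5 SD above the mean of all wells on their plate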
CR mimetic SO: caloric restriction mimetics inhibiting age-related superoxide in yeast; S. cerevisiae aged cells, superoxide DHE fluorescence; hits give low values; superoxide response (% of plate mean), % at 10 µM; 330,000 compounds, 0.18% hits; AID 2690;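 active = superoxide response under a set limit, about three screen SD below normal, cut at about 65% in these data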;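 also: yeast aged for seven days with compound at 30 °C before DHE staining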
p-CIP stab down: lowers stability of the mouse p/CIP coactivator protein; decrease of EGFP signal, % at 10 µM; Q05BA5; F442A p/CIP-EGFP cells, EGFP fluorescence, 16 h; 290,000 compounds, 0.01% hits;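 active = EGFP signal decrease of at least 30% at 10 µM or well 3 SD below plate mean, unless failing retest; inactive = the rest, including hits failing retest or dose response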
V-ATPase pH SP: regulators of yeast V-ATPase proton transport | AID 602197 | S. cerevisiae pHLuorin cytosolic pH | 980 compounds, 2% hits | shares compounds with V-ATPase pH | response, % at 10 µM; in the data active = response above about 24%
Large screens that a line does not name were inactive (follow-up assays come after a bar, where shown). A selection: hits, their analogues and other compounds. The true share with any hit is near 1.4%.

COc1ccc([N+](=O)[O-])cc1NC(=O)C(C)OC(=O)CC1CCCC1 (configuration not stated)	none (no result: HSV augment, p-CIP stab down)
O=C(CSc1nnc(-c2ccccc2)o1)N1CCCC1	none (no result: HSV augment) | V-ATPase pH SP inactive
O=C(COC(=O)COc1ccccc1Cc1ccccc1)Nc1cccnc1Cl	none
NC(=O)CSc1nnc(-c2ccc3c(c2)OCO3)o1	V-ATPase pH 5.5 | V-ATPase pH SP inactive
Cc1ccc(SCC(=O)Nc2ccc(S(N)(=O)=O)cc2)cc1	none
Cc1ccc(S(=O)(=O)N2CCN(C(=O)COC(=O)c3cccnc3Cl)CC2)c(C)c1	V-ATPase pH 13 (no result: HSV augment, p-CIP stab down) | V-ATPase pH SP inactive
O=c1[nH]c(CN2CCN(S(=O)(=O)c3ccccc3C(F)(F)F)CC2)nc2sc3c(c12)CCCC3	none
CCCCN(C(=O)c1ccc(NC2CC2)c([N+](=O)[O-])c1)c1c(N)n(CCCC)c(=O)[nH]c1=O	none (no result: HSV augment, CR mimetic SO, p-CIP stab down)
CCCN1C(=O)/C(=C/c2nc3ccccc3c(=O)[nH]2)c2ccccc21	none
O=C1NC(=O)/C(=C\c2ccc(OCc3cccc([N+](=O)[O-])c3)cc2)N1	none
O=C(COc1ccc2ccccc2c1)Nc1nc2ccccc2[nH]1	V-ATPase pH 11 | V-ATPase pH SP inactive
CCOc1ccc(S(=O)(=O)N2CCCC2)c2ccccc12	none (no result: HSV augment, beta cell repl, CR mimetic SO, p-CIP stab down)
CC(C)(O)c1cc2ccc(C#Cc3ccsc3)cc2c(=O)o1	none (no result: HSV augment, p-CIP stab down)
Cc1nc(SCC(=O)N2c3ccccc3Sc3ccccc32)n[nH]1	none
COc1cc(C(=O)OCc2csc(CC(=O)Nc3ccccc3C)n2)ccc1OCC(C)C	none (no result: HSV augment, CR mimetic SO, p-CIP stab down)
CN1CCN(C2CC(=O)N(Cc3ccc(N4CCCC4=O)cc3)C2=O)CC1 (configuration not stated)	V-ATPase pH 10.7 | V-ATPase pH SP inactive
CN(C)c1ccc(/C=N/NC(=O)c2cc(-c3ccc4c(c3)OCO4)n[nH]2)cc1	none
O=C1c2cnc3ncnn3c2CC2c3ccccc3CCN12 (configuration not stated)	none
CC(=O)Nc1cccc(C(=O)OC(C)C(=O)NC(=O)NC2CCCCC2)c1 (configuration not stated)	V-ATPase pH 11 (no result: HSV augment, p-CIP stab down) | V-ATPase pH SP inactive
CN1CCN(C(=S)NC(=O)c2ccco2)CC1	V-ATPase pH 11 | V-ATPase pH SP inactive
O=C(CSc1nnc(-c2ccccc2)o1)NC(=O)Cc1ccccc1	none (no result: HSV augment, p-CIP stab down) | V-ATPase pH SP inactive
COc1ccc(-c2cnc3c(NC(C)=O)cc(-c4ccccc4OC)cn23)cc1OC	none (no result: HSV augment, V-ATPase pH, beta cell repl, CR mimetic SO, p-CIP stab down)
Cc1ccc(C(=O)CSc2nnc(-c3ccccc3)o2)cc1	none | V-ATPase pH SP inactive
O=C(CCC(=O)c1ccc(F)cc1)Nc1cc(Cl)cc(Cl)c1	none | V-ATPase pH SP inactive
CN1CCc2c(sc(N)c2C(=O)O)C1	V-ATPase pH 9.6 | V-ATPase pH SP inactive
CCCn1c(SCc2ccon2)nc2ccccc2c1=O	none
Cc1ccc(C(=O)NNC(=O)CCn2nnc3ccccc32)cc1	V-ATPase pH 11 | V-ATPase pH SP inactive
CN1/C(=C\C(=S)NC(=O)c2ccc([N+](=O)[O-])cc2)C(C)(C)c2ccccc21	HSV augment inconclusive, V-ATPase pH 13 | V-ATPase pH SP inactive
COc1cccc(C2C(C(=O)c3cc4ccccc4o3)=C(O)C(=O)N2CCN(C)C)c1OC (configuration not stated)	V-ATPase pH 13.0 (no result: p-CIP stab down) | V-ATPase pH SP inactive
C#CNC(=O)C1(CC=C)CCNCC1	none (no result: HSV augment, CR mimetic SO, p-CIP stab down)
C[C@H](NC(=O)c1nc[nH]c1C(=O)NC(c1ccccc1)c1ccccc1)C(=O)OC(C)(C)C	none
CC(Oc1cc(F)ccc1[N+](=O)[O-])C(=O)Nc1ccc(S(=O)(=O)N2CCCC2)cc1 (configuration not stated)	V-ATPase pH 14.9 | V-ATPase pH SP inactive
COc1ccc(S(=O)(=O)N2CCC3CC2c2c(-c4ccc(C(F)(F)F)cc4)cccc23)cc1 (configuration not stated)	none (no result: HSV augment, V-ATPase pH, beta cell repl, CR mimetic SO, p-CIP stab down)
Cc1ccc(C(=O)NCCOc2ccc(Cl)cc2)cc1	none (no result: HSV augment)
COc1cccc(C2C(C(=O)OCc3ccccc3)=C(C)Nc3ncnn32)c1OC (configuration not stated)	V-ATPase pH 8.5 | V-ATPase pH SP inactive
CCOc1ccccc1NC(=O)NNC(=O)c1ccc2ccccc2c1	V-ATPase pH 13 (no result: HSV augment) | V-ATPase pH SP inactive
CC(c1ccon1)N(C)Cc1c(C(=O)N(C)Cc2ccccc2)nc2ccccn12 (configuration not stated)	V-ATPase pH 8.1 | V-ATPase pH SP inactive
Cn1c2nc(=O)n(-c3ccccc3)c(=O)c-2nc2c1CCCC2	none (no result: HSV augment, beta cell repl, CR mimetic SO, p-CIP stab down)
COc1ccc(C(=S)N2CCN(c3ccccc3C)CC2)cc1OC	none (no result: HSV augment, beta cell repl, CR mimetic SO, p-CIP stab down)

Assay outcomes as filed in PubChem.
